Inconclusive results are not listed. A number with no mark means an inactive call. The source made the active and inactive calls. Calls follow the shape of the dose curve; as a rule, active = well fitted activation curve with a large enough effect in the repeat runs; inconclusive = weak or mixed curves; inactive = flat fitted curve, though single readings scatter.
assay: A CellTox Green Cytotoxicity Assay to monitor cytotoxicity in HepG2 cells - 24 hour (AID 1224878); details: CellTox Green fluorescence; series mostly up to 76.8 µM; cytotoxicity: at the top concentration; also: nearly all actives have a fitted effect of over 45% in size
Source text: National Center for Advancing Translational Sciences [NCATS]
NIH Chemical Genomics Center [NCGC]
U.S. Environmental Protection Agency [EPA]
National Institutes of Environmental Health Sciences [NIEHS]
National Toxicology Program [NTP]
Cell-based models are critical for drug discovery. Determining the natural cytotoxic effects resulting from test compounds is an essential research activity. A CellTox Green Cytotoxicity Assay to monitor cytotoxicity in real time of continues cell culture during 40 hours of the compound treatment was used to screen Tox21 10K library compounds in HepG2 cells. CellTox Green Cytotoxicity Assay is a nonlytic, homogeneous, biofluorescent method to measure cytotoxicity in cell culture after experimental manipulation. The assay system uses a proprietary asymmetric cyanine dye that is excluded from viable cells but preferentially stains the dead cell's DNA. […] Viable cells produce no appreciable increases in fluorescence. Therefore, the fluorescence signal produced by the binding interaction with dead cell DNA is proportional to cytotoxicity.
The mixture of HepG2 cell suspension and reagents were dispensed at 600cells/6 ul/well in 1536-well tissue culture treated black solid bottom plates using a Multidrop dispenser. After the assay plates were incubated at a 37 C/5% CO2 incubator for 5 hours, 23 nL of compounds dissolved in DMSO, positive and negative controls was transferred to the assay plate by a pintool work station. The plates were incubated at 37 C for 40 hours. The fluorescence intensity were measured at 0h, 8h, 16h, 24h, 32h and 40h time points using ViewLux plate reader during compound treatment.
% is scaled to controls: 0 for no effect and ±100 for the full control effect; potency is read from the fitted curve at half-maximal effect.

SMILES	cytotoxicity	Potency
Cc1oc(C)c(C(=O)Nc2ccccc2)c1C	2.66%	–
Cc1cc2nc3ccc(=[N+](C)C)cc-3sc2cc1N	-30.7% [at 35.3 µM]	–
CC1(C)O[C@@H]2C[C@H]3[C@@H]4CCC5=CC(=O)C=C[C@]5(C)[C@H]4[C@@H](O)C[C@]3(C)[C@]2(C(=O)CO)O1	-12.5% [at 35.3 µM]	–
COC(=O)CC(=O)C(C)(C)C	0.959%	–
C=CC(C)(C)CC(=O)OC	-0.547%	–
Nc1c(I)cc(I)c(C(=O)N(CCC(=O)O)c2ccccc2)c1I	3.96% [at 35.3 µM]	–
O=C1OCCN1/N=C/c1ccc([N+](=O)[O-])o1	-13.1% [at 35.3 µM]	–
COc1ccc(C(=O)c2cccc(O)c2)c(OC)c1	-5.2%	–
CCOC(=O)C(C)Oc1ccc(Oc2nc3ccc(Cl)cc3o2)cc1 (stereo not given)	0.632%	–
O=C(O)c1cccnc1C(=O)O	-0.0334%	–
CC[C@@H]([C@H](C)O)n1ncn(-c2ccc(N3CCN(c4ccc(OC[C@@H]5CO[C@@](Cn6cncn6)(c6ccc(F)cc6F)C5)cc4)CC3)cc2)c1=O	10.9% [at 35.3 µM]	–
O=c1[nH]c2ccc(S(=O)CCN3CCC(Cc4ccc(F)cc4)CC3)cc2o1 (stereo not given)	7.79%	–
CCCCC(CC)C(=O)OCCOCCOCCOCCOC(=O)C(CC)CCCC (stereo not given)	0.747%	–
CCOC(=O)CC(=O)C(=O)OCC	-0.133%	–
CN1CCN(CCCN2c3ccccc3Sc3ccc(S(=O)(=O)N(C)C)cc32)CC1	–	26.8 µM (active)
C=CC(=C)CCCC(C)(C)OC(C)=O	-11.8%	–
Cc1oncc1C(=O)Nc1ccc(C(F)(F)F)cc1	0.301% [at 35.3 µM]	–
CNC(=S)NC	1.11%	–
Cc1ccccc1N1C(=O)c2cc(S(N)(=O)=O)c(Cl)cc2NC1C (stereo not given)	-2.34% [at 35.3 µM]	–
Cc1occc1C(=O)Nc1ccc(C(=O)N2CCC(F)(F)/C(=C\C(=O)N3CCC(N4CCCCC4)CC3)c3ccccc32)cc1	15.5% [at 35.3 µM]	–

SMILES	cytotoxicity	Potency
N#C[C@@H]1C[C@@H]2C[C@@H]2N1C(=O)[C@@H](N)C12CC3CC(CC(O)(C3)C1)C2	-3.71% [at 35.3 µM]	–
CCC(C)(O)CCC=C(C)C (stereo not given)	-10.9%	–
O=C(CCC1CCN(Cc2ccccc2)CC1)c1ccc2c(c1)NCCCC2	21.9% [at 35.3 µM]	–
CN1C(=O)CC(C)(c2ccccc2)C1=O (stereo not given)	-15.6% [at 35.3 µM]	–
CC1CC(=O)NN=C1c1ccc(NCC(C)(C)NCC(O)COc2cc(Cl)ccc2C#N)cc1 (stereo not given)	-9.06% [at 35.3 µM]	–
CC(=O)[C@H]1CC[C@H]2[C@@H]3C=CC4=CC(=O)CC[C@@]4(C)[C@@H]3CC[C@]12C	-1.45% [at 35.3 µM]	–
[O]=[Bi]	-9.9% [at 6.97 µM]	–
CC(COc1ccc(C(C)(C)C)cc1)OS(=O)OCCCl (stereo not given)	-3.95%	–
CC(=O)[C@H]1CC[C@H]2[C@@H]3C[C@H](C)C4=CC(=O)CC[C@]4(C)[C@H]3[C@@H](O)C[C@]12C	2.86% [at 35.3 µM]	–
COC(=O)[C@@H]1CC2=CC(=O)CC[C@]2(C)[C@@]23O[C@@H]2C[C@@]2(C)[C@@H](CC[C@@]24CCC(=O)O4)[C@H]13	7.84% [at 35.3 µM]	–
O=C(NCCCN1CCOCC1)c1ccc(Cl)cc1	-12.6% [at 35.3 µM]	–
Oc1cc(O)c(Cl)cc1Cl	8.2%	–
Cc1ccc(S)cc1	–	17.4 µM (active)
COc1ccc(CCC(=O)c2c(O)cc(O[C@@H]3O[C@H](CO)[C@@H](O)[C@H](O)[C@H]3O[C@@H]3O[C@@H](C)[C@H](O)[C@@H](O)[C@H]3O)cc2O)cc1O	0.482%	–
C[N+](C)(C)CCOC(N)=O	-7.83% [at 35.3 µM]	–
Cc1ccc(S(=O)(=O)NC2CCCCC2)cc1	-1.27%	–
CC(N)CN (stereo not given)	-3.32%	–
CCCCN(CCCC)C(=S)SSC(=S)N(CCCC)CCCC	10.9%	–
Cc1ccc(/C=N/n2c(-c3ccccc3)csc2=S)cc1	-4.65% [at 35.3 µM]	–
Nc1ccc(S(=O)(=O)O)c(N)c1	11%	–

From PubChem BioAssay (Tox21)
